Records with an inconclusive call do not appear. Where a call stands in place of a potency, no number is given. Unmarked numbers belong to inactive results. Activity calls are given as the source filed them. Calls follow the shape of the dose curve; as a rule, active = well fitted cell-killing curve with a large enough effect; inconclusive = small, poorly fitted or top-dose-only effect; inactive = no such curve, though single readings can be large or run the other way.
assay: qHTS of pediatric cancer cell lines to identify multiple opportunities for drug repurposing: Primary screen for SJ-GBM2 cells (AID 1347091); settings: SJ-GBM2 viability, CellTiter-Glo luminescence, 48 h; series mostly up to 46 µM
From the text: Drug repurposing or repositioning has been offered as a strategy for drug development in oncology programs. This approach has special potential for childhood cancers and other rare or orphan diseases, where the expected return on new drug development has been a disincentive to pharmaceuticals.
In this project we exploit the poly-pharmacology of drugs to discover new indications via phenotypic screening of a panel of 19 well-characterized cell lines derived from solid tumors seen in children and adolescents. The goal is to identify approved drugs with previously unrecognized anticancer properties that has the potential to reveal new mechanisms and biological processes involved in carcinogenesis or drug resistance. We employed a titration-based paradigm (quantitative high-throughput screening or qHTS), where all compounds were tested at multiple concentrations for their effect on cell viability. Concentration-response curves (CRCs) were derived directly from the primary screen, and both potency and efficacy values were used to identify compounds with robust bioactivity profiles. We screened the NIH Chemical Genomics Center (NCGC) Pharmaceutical Collection (NPC) and Mechanism Interrogation Plate (MIPE) small molecule collections of approved and investigational compounds against these cell lines; and measured metabolically active cells after 48 hours of compound treatment as a proxy for cell viability.
Assay Submitter: Nathalia J. Martinez, National Center for Advancing Translational Sciences, National Institutes of Health, Rockville, MD, USA; email: natalia.martinez@nih.gov
[1] Shen, M et al. Quantitative high-throughput phenotypic screening of pediatric cancer cell lines identifies multiple opportunities for drug repurposing. Oncotarget 2017 Dec 19;9(4):4758-4772. PMID 29435139.
The cells were obtained from University of North Carolina (UNC), Pediatric Preclinical Testing Program (PPT), and Coriell Institute (CI).
qHTS cell viability assay:
Cells were assayed in growth media at a density of 500-1,000 cells/well. Five microliters of cells were dispensed into 1,536-well, white, solid-bottom, TC-treated plates (Greiner Bio One) using a multidrop dispenser and incubated at 37 degrees C, 5% CO2, under a humidified atmosphere for 5 hours. Twenty-three nanoliters of compounds and controls (neutral control DMSO or positive control bortezomib at final concentration of 2.3 µM) were subsequently transferred by Kalypsys pintool. For primary screens, the MIPE collection was tested at 11-point dilutions (final concentrations range from 0.78 nM to 46 µM) and the NPC collection at 8-point dilutions (final concentrations range from 0.59 nM to 46 µM). Compounds tested in follow-up screens were assayed at 11-point dilutions. Cells were incubated for 48 hours, followed by addition of 3 uL of CellTiter-Glo (Promega). After a 15 min incubation at room temperature, samples were analyzed for luminescence intensity using a ViewLux High-throughput CCD imager equipped with clear filters.
Potency is read from the fitted curve at half-maximal effect.

Question: For `COc1ccc(C2C(=O)c3ccccc3C2=O)cc1`, which Potency is on record?
Answer: Its Potency is “inactive”.

Question: With `CNC(=O)CN(CCN(CCN(CC(=O)[O-])CC(=O)NC)CC(=O)[O-])CC(=O)[O-].O.[Gd+3]` as the compound, how does the Potency read?
Answer: Its Potency is “inactive”.

Question: For `CC(=O)OCC(=O)[C@@]1(O)CC[C@H]2[C@@H]3CCC4=CC(=O)C=C[C@]4(C)[C@H]3[C@@H](O)C[C@@]21C`, which Potency is on record?
Answer: Its Potency is “inactive”.

Question: For `CO/N=C1\CN(c2nc3c(cc2F)c(=O)c(C(=O)O)cn3C2CC2)CC1CN` (stereo not given), which Potency is on record?
Answer: The Potency was “inactive”.

Question: For `CC1(C)O[C@@H]2[C@@H](CO[C@@]3(COS(N)(=O)=O)OC(C)(C)O[C@@H]23)O1`, which Potency is on record?
Answer: The Potency was “inactive”.

Question: With `C[C@]12C=CC(=O)C=C1[C@@H](F)C[C@@H]1[C@@H]2[C@@H](O)C[C@@]2(C)[C@H]1CC[C@]2(O)C(=O)CO` as the compound, how does the Potency read?
Answer: Its Potency is “inactive”.

Question: With `CN=C(NC#N)Nc1ccc(C2=NNC(=O)CC2C)cc1` (stereo not given) as the compound, how does the Potency read?
Answer: Its Potency is “inactive”.

Question: With `CC(=O)Nc1c(I)cc(I)c(C(=O)O)c1I` as the compound, how does the Potency read?
Answer: Its Potency is “inactive”.

Question: With `C=C1C[C@H]2[C@@H]3C=C(C)C4=CC(=O)CC[C@]4(C)[C@H]3CC[C@]2(C)[C@@]1(OC(C)=O)C(C)=O` as the compound, how does the Potency read?
Answer: Its Potency is “inactive”.

Question: Which Potency does the source give for `Cc1cccn2c(=O)c(-c3nnn[nH]3)cnc12` here?
Answer: Its Potency is “inactive”.

Question: Which Potency does the source give for `CCCCCCCCCCCCCCCCCC(=O)OCC(O)CO` (stereo not given) here?
Answer: The Potency was “inactive”.

Question: With `CC(C)(C(=O)c1cccnc1)c1cccnc1` as the compound, how does the Potency read?
Answer: Its Potency is “inactive”.

Question: Which Potency does the source give for `CN(C)CC/C=C1/c2ccccc2COc2ccc(CC(=O)O)cc21` here?
Answer: The Potency was “inactive”.

Question: Which Potency does the source give for `CC(=O)OCC(=O)NCCCOc1cccc(CN2CCCCC2)c1` here?
Answer: The Potency was “inactive”.

Question: With `NC(=O)c1cc[n+](CC2=C(C(=O)[O-])N3C(=O)[C@@H](NC(=O)Cc4cccs4)[C@H]3SC2)cc1` as the compound, how does the Potency read?
Answer: The Potency was “inactive”.

Question: Which Potency does the source give for `CCCCC1=NC2(CCCC2)C(=O)N1Cc1ccc(-c2ccccc2-c2nn[nH]n2)cc1` here?
Answer: The Potency was “inactive”.

Question: For `COc1cc(OC)cc(OC)c1`, which Potency is on record?
Answer: Its Potency is “inactive”.

Question: For `CCCCS(=O)(=O)N[C@@H](Cc1ccc(OCCCCC2CCNCC2)cc1)C(=O)O`, which Potency is on record?
Answer: Its Potency is “inactive”.

Question: With `CNCC[C@@H](Oc1ccccc1C)c1ccccc1` as the compound, how does the Potency read?
Answer: The Potency was “inactive”.

Question: With `CN(C)/N=N/c1nc[nH]c1C(N)=O` as the compound, how does the Potency read?
Answer: Its Potency is “inactive”.

Question: For `NC(CO)(CO)CO`, which Potency is on record?
Answer: Its Potency is “inactive”.

Question: With `COc1cccc(OC)c1C(=O)N[C@@H]1C(=O)N2[C@@H]1SC(C)(C)[C@@H]2C(=O)O` as the compound, how does the Potency read?
Answer: Its Potency is “inactive”.

Question: For `C[C@]12CC[C@H]3[C@@H](CCC4=CC(=O)CC[C@@]43C)[C@@H]1CC[C@@H]2C(=O)CO`, which Potency is on record?
Answer: The Potency was “inactive”.

Question: For `NC[C@H]1O[C@H](O[C@H]2[C@H](O[C@@H]3O[C@H](CO)[C@@H](O)[C@H]3O)C(O)[C@H](N)C[C@@H]2N)[C@H](N)[C@@H](O)[C@@H]1O` (stereo not given in full), which activity change, negative = cytotoxic is on record?
Answer: Its activity change, negative = cytotoxic is 15.5% [at 9.22 µM].

Question: For `c1ccc(-c2ccc(C(c3ccccc3)n3ccnc3)cc2)cc1` (stereo not given), which Potency is on record?
Answer: Its Potency is “inactive”.

Question: For `CC(=O)N/N=C/c1ccc([N+](=O)[O-])o1`, which Potency is on record?
Answer: Its Potency is “inactive”.

Question: For `Nc1ccn([C@@H]2O[C@H](CO)[C@@H](O)C2(F)F)c(=O)n1`, which Potency is on record?
Answer: Its Potency is 473 nM (active).

Question: With `COC(=O)[C@@H]1CC2=CC(=O)CC[C@]2(C)[C@@]23O[C@@H]2C[C@@]2(C)[C@@H](CC[C@@]24CCC(=O)O4)[C@H]13` as the compound, how does the Potency read?
Answer: The Potency was “inactive”.

Question: For `COc1cc2c(cc1OC)C(C(C(=O)N(CCc1ccc(OC)c(OC)c1OC)CCc1ccc(OC)c(OC)c1OC)c1ccccc1)=NCC2` (stereo not given), which Potency is on record?
Answer: The Potency was “inactive”.

Question: With `Nc1ccc(/C=C/c2ccc(N)cc2S(=O)(=O)O)c(S(=O)(=O)O)c1` as the compound, how does the activity change, negative = cytotoxic read?
Answer: The activity change, negative = cytotoxic was 4.37% [at 0.597 µM].

Question: For `CC(=O)OCC(=O)[C@@]12N=C(C)O[C@@H]1C[C@H]1[C@@H]3CCC4=CC(=O)C=C[C@]4(C)[C@H]3[C@@H](O)C[C@@]12C`, which Potency is on record?
Answer: Its Potency is “inactive”.

Question: Which Potency does the source give for `O=C(O)CNC(=O)c1ccccc1` here?
Answer: The Potency was “inactive”.

Question: Which Potency does the source give for `CC(C)NC[C@@H](O)COc1cccc2ccccc12` here?
Answer: The Potency was “inactive”.

Question: For `CCCCCC=CCC=CCCCCCCCC(=O)OCC`, which Potency is on record?
Answer: The Potency was “inactive”.

Question: With `COCc1c(C(C)C)nc(C(C)C)c(/C=C/[C@@H](O)C[C@@H](O)CC(=O)O)c1-c1ccc(F)cc1` as the compound, how does the Potency read?
Answer: The Potency was 237 nM (active).

Question: With `O=c1[nH]c(=O)n([C@H]2CCCO2)cc1F` as the compound, how does the Potency read?
Answer: Its Potency is “inactive”.

Question: Which Potency does the source give for `Oc1c(I)cc(I)c2cccnc12` here?
Answer: Its Potency is 13300 nM (active).

Question: Which Potency does the source give for `CC(C)(C)NC(=O)[C@@H]1CN(Cc2cccnc2)CCN1C[C@@H](O)C[C@@H](Cc1ccccc1)C(=O)N[C@H]1c2ccccc2C[C@H]1O` here?
Answer: The Potency was “inactive”.

Question: For `CC(=O)OCC(=O)[C@@]12OC(C)(C)O[C@@H]1C[C@H]1[C@@H]3C[C@H](F)C4=CC(=O)C=C[C@]4(C)[C@@]3(F)[C@@H](O)C[C@@]12C`, which Potency is on record?
Answer: The Potency was “inactive”.

Question: With `CC[N+](CC)(CCNC(=O)C(=O)NCC[N+](CC)(CC)Cc1ccccc1Cl)Cc1ccccc1Cl` as the compound, how does the Potency read?
Answer: Its Potency is “inactive”.

Reference: PubChem BioAssay (NCATS)
